PubChem BioAssay (NCATS)

target: Cytochrome P450 3A4 (Homo sapiens) (UniProt P08684); assay: qHTS Assay for Activators of Cytochrome P450 3A4 (AID 885); conditions: recombinant CYP3A4, Luciferin-PPXE luminescence, 60 min; series mostly up to 57.1 µM; activity change, positive = activation: at the top concentration; note: nearly all actives have a fitted effect of over 65% in size
In short: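 Using 20nM recombinant human CYP3A4 in potassium phosphate (200mM), substrate Luciferin-PPXE at 25uM, luminescent luciferin detection followed a 60-min RT NADPH reaction; data scaled to 57 uM ketoconazole.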

Chain of Cytochrome P450 3A4 (Homo sapiens) (P08684 whole entry, looked up): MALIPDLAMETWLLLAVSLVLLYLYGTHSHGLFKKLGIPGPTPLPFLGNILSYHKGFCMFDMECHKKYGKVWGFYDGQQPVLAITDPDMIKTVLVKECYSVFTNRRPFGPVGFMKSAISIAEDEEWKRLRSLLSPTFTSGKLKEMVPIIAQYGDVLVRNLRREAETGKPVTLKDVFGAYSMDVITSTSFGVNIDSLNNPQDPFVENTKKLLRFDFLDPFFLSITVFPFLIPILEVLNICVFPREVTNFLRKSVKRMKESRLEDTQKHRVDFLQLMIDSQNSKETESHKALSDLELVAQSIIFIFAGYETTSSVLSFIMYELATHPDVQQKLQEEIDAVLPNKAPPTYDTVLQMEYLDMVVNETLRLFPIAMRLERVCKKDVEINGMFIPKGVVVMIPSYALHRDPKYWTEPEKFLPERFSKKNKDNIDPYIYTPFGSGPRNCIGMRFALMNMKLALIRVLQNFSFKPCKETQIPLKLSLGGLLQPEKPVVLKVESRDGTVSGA

Activity change, positive = activation, inactive:
COC(=O)c1ccc(CN2[C@H](C(=O)OC)C[C@@]3(O)[C@H](O)[C@H](O)[C@H](O)C[C@@H]23)cc1 -38.6%
C#CCCCO/N=C1/C[C@@H](O)[C@@H](O)[C@@H]2[C@@H]3C(=O)N(C[C@@H]4CCCO4)C(=O)[C@H]3CC[C@@H]12 -39.4% [at 11.4 µM]
CCC1=C(OC(=O)N(CC)CC)N2C(=O)OC(=NCCc3c[nH]c4ccccc34)[C@]2(Cc2ccccc2)[C@H]2C1=CC[C@H]1C(=O)N(CC(=O)OC)C(=O)[C@H]12 -103%
COC(=O)[C@@H]1C[C@@]2(O)[C@@H](O)[C@@H](O)[C@@H](O)C[C@H]2N1CC1CCCCC1 -36.1%
CCC1=C(OC(=O)N(CC)CC)N2C(=O)OC(=NCCOC)[C@]2(C)[C@H]2C1=CC[C@H]1C(=O)N(C)C(=O)[C@H]12 -59.6%
Nc1cc(=O)[nH]c(=O)n1CC1CC1 -43.3%
CO[C@@H]1COC(=O)CC=C[C@@H](C)[C@@H]2C=C[C@H](O)[C@@H](COC(=O)C/C=C\[C@H]1C)O2 -43.1% [at 11.4 µM]
COC(=O)[C@@H]1C[C@@]2(O)[C@H](O)[C@H](O)[C@H](O)C[C@H]2N1CC(c1ccccc1)c1ccccc1 -52.9%
CC(C)=CCC/C(C)=C/CO/N=C1/C[C@@H](O)[C@@H](O)[C@@H]2[C@H]3C(=O)N(c4ccc(F)cc4F)C(=O)[C@@H]3CC[C@H]12 -35.2% [at 11.4 µM]
COC(=O)C/C=C\[C@@H](C)[C@@H](/C=N\O[C@@H](C)CN1CCCc2nc(C)c(C)cc21)OC -59.1% [at 11.4 µM]
COc1ccc(COC(=O)N/N=C2/C[C@@H](O)[C@@H](O)[C@@H]3[C@@H]4C(=O)N([C@@H](C)c5ccccc5)C(=O)[C@H]4CC[C@H]23)cc1 -54.4% [at 11.4 µM]
CO[C@@H]1/C=C\CC(=O)N[C@@H](C)C(=O)OC[C@@H](OC)[C@H](C)CCCC(=O)OC[C@H]1C -57.1% [at 11.4 µM]
CO[C@@H]1COC(=O)[C@@H](CCSC)NC(=O)C/C=C\[C@@H](C)COC(=O)CCC[C@H]1C -30.5% [at 11.4 µM]
CC(C)CO/N=C1/C[C@@H](O)[C@@H](O)[C@@H]2[C@@H]3C(=O)N(Cc4ccc5c(c4)OCO5)C(=O)[C@H]3CC[C@@H]12 -50.2% [at 11.4 µM]
CCC1=C2CC[C@H]3C(=O)N(CC(=O)OC)C(=O)[C@H]3[C@H]2[C@@]2(C)C(=NCC(=O)OC)OC(=O)N2C1=O -54.5%
COC(=O)[C@@H]1C[C@H]2CC[C@H](O)C[C@H]2N1Cc1ccc(C(F)(F)F)cc1 -52.4%
COC(=O)[C@@H]1C[C@@H]2CC[C@@H](O)C[C@@H]2N1Cc1ccc(N2CCOCC2)cc1 -34.3%
O=C1[C@H]2[C@H]3[C@H](O)[C@H](O)C/C(=N/OCc4ccccc4)[C@H]3CC[C@@H]2C(=O)N1Cc1ccc2c(c1)OCO2 -96.1% [at 11.4 µM]
FC(F)(F)c1ccc(CN2C[C@@H]3C(c4ccccc4)C4(c5ccccc5)CC3(C4)[C@H]2c2ccccc2)cc1 (some centres undefined) -53.9%
O=C1[C@H]2[C@H]3[C@H](O)[C@H](O)C/C(=N/OC[C@@H](O)COCc4ccco4)[C@H]3CC[C@@H]2C(=O)N1Cc1ccccc1 -57.9% [at 11.4 µM]
O=C1[C@H]2[C@H]3[C@H](O)[C@H](O)C/C(=N/OC[C@@H](O)COCc4ccco4)[C@H]3CC[C@@H]2C(=O)N1C1CCCCC1 -43.8% [at 11.4 µM]
C[C@H]1CC[C@H]2C(=O)N3[C@H](c4ccc(Br)cc4)[C@@H](C)CC[C@H]3C(=O)N2[C@@H]1c1ccc(Br)cc1 -43.1% [at 11.4 µM]
COC(=O)[C@@H]1C[C@@]2(O)[C@@H](O)[C@@H](O)[C@@H](O)C[C@H]2N1Cc1cc(F)ccc1F -30.5%
COC(=O)[C@@H]1C[C@@]2(O)[C@H](O)[C@H](O)[C@H](O)C[C@H]2N1Cc1ccc(-c2ccccc2)cc1 -55.8%
CCc1cc2c(nc1CC)CCN(CC/C(C)=N/OC[C@@H](O)COCc1ccco1)C2 -38.2% [at 11.4 µM]
Cc1ccc(S(=O)(=O)N[C@H]2COC(=O)[C@@H](C)COC(=O)[C@H](C)NC(=O)C/C=C\[C@H]2C)cc1 -40.2% [at 11.4 µM]
C/C(CCN1CCCc2nc(C)c(C)cc21)=N\OC[C@@H](C)[C@H](OCc1ccccc1)C(C)C -46.3% [at 11.4 µM]
CC(=O)OC[C@@H]1O[C@H](CCO/N=C(\C)CCN2CCc3nc(-c4ccccc4)c(-c4ccccc4)cc3C2)C=C[C@@H]1OC(C)=O -47.2% [at 11.4 µM]
C/C(CCN1CCc2nc(-c3ccccc3)c(-c3ccccc3)cc2C1)=N\OC[C@@H](O)[C@@H]1O[C@@H]2OC(C)(C)O[C@@H]2[C@H]1O -41.3% [at 11.4 µM]
CCc1cc2c(nc1CC)CCN(CC/C(C)=N/OCC[C@@H]1C=C[C@H](OC(C)=O)[C@H](COC(C)=O)O1)C2 -32.1% [at 11.4 µM]
COc1ccc(COC(=O)N/N=C2/C[C@@H](O)[C@@H](O)[C@@H]3[C@@H]4C(=O)N([C@@H](C)c5ccccc5)C(=O)[C@H]4CC[C@@H]23)cc1 -39.8% [at 11.4 µM]
Cc1nc(NC2CCCCC2)c2nc(-c3ccccc3)n(CCCN3CCOCC3)c2n1 -51.2%
CO[C@H]1COC(=O)[C@@H](C)COC(=O)[C@@H](COCc2ccccc2)NC(=O)C/C=C\[C@H]1C -40.1% [at 11.4 µM]
CCC1=C2CC[C@H]3C(=O)N(C)C(=O)[C@H]3[C@H]2[C@@]2(C)C(=O)N(CC(=O)OC)C(=O)N2C1=O -52.5%
CO[C@@H]1COC(=O)C/C=C\[C@@H](C)[C@H](OC)COC(=O)[C@H](COCc2ccccc2)NC(=O)C/C=C\[C@H]1C -41.7% [at 11.4 µM]
Cn1c(N)c(C(=O)COC(=O)c2ccnc3ccccc23)c(=O)n(C)c1=O -56.8%
CCC1=C2CC[C@H]3C(=O)NC(=O)[C@H]3[C@H]2[C@@]2(C)C(=O)N(CC3CC3)C(=O)N2C1=O -36.8%
O=C(N/N=C1/C[C@@H](O)[C@@H](O)[C@@H]2[C@H]3C(=O)N(c4ccc(F)cc4F)C(=O)[C@@H]3CC[C@@H]12)OCc1ccccc1 -45.4% [at 11.4 µM]
CO[C@@H]1COC(=O)C/C=C\[C@@H](C)COC(=O)[C@H](COCc2ccccc2)NC(=O)C/C=C\[C@H]1C -56.3% [at 11.4 µM]
